Bioassay records deposited in PubChem BioAssay by National Center for Advancing Translational Sciences (NCATS).
TDP-43 yeast inh – inhibitors of TDP-43 toxicity in yeast; Potency, µM (top dose mostly 46.1 µM), for the others: top-dose growth rescue (activation), hits mostly activators; TDP-43 expressing yeast growth rescue, BacTiter-Glo, 24 h; AID 652104; actives 1.8% (n = 410,000); note: % of control where 0% means no effect; nearly all actives have a fitted effect of over 50% in size
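Yeast expressing TDP-43 (pregrown in raffinose, seeded at OD600=0.02 in galactose medium) exposed to compounds 24 hr at 30 deg C. Growth read by BacTiter-Glo luminescence; rescue of toxicity appears as increased signal.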
Abeta rescue – restores growth of yeast expressing A-beta42 peptide | yeast expressing A-beta42, growth rescue, OD600, 48 h; response scale: 0% DMSO, 100% iron-clioquinol control | Potency, µM (highest dose often 46.1 µM), actives largely listed as activators | actives 0.063% (n = 410,000) | AID 1347071; note: nearly all actives have a fitted effect of over 55% in size
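Growth rescue measured by 600 nm absorbance after 48 h yeast culture at 30 C with compound. Values normalized between DMSO and an equimolar ferric chloride plus clioquinol control.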
aSyn rescue – alpha-synuclein toxicity inhibition in yeast. Yeast expressing alpha-synuclein, growth rescue, BacTiter-Glo, 24 h. Potency, µM (titrated, usually from 46.1 µM), without a hit: top-dose growth rescue (activation), hits mostly activators. actives 0.14% (n = 370,000). AID 652106; note: % of control where 0% means no effect; nearly all actives have a fitted effect of over 65% in size
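Screening used galactose-induced yeast with toxic alpha-synuclein levels, exposed to compound for 24 hr at 30 deg C. Cell growth, read with BacTiter-Glo luminescence, gave the measured signal.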
FUS yeast rescue – rescues growth of FUS-expressing yeast. S. cerevisiae FUS-expressing, growth rescue, OD600, 24 h. actives 0.24% (n = 390,000). Potency, µM (doses to about 76.6 µM), actives largely listed as activators;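 note: plate controls were DMSO vehicle for no effect and reference control for full effect; nearly all actives have a fitted effect of over 55% in size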
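Quantitative HTS measuring growth restoration of FUS-toxic yeast. Galactose-induced cells (OD 0.005) were exposed 24hr at 30C to compounds at several concentrations, then absorbance at 600 nm was recorded.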
PTAP TSG101 blk – blocks PTAP/TSG101 interaction to inhibit HIV-1 budding. Q99816. Fluorescence polarization, FITC-PTAP peptide / Tsg101 binding. Potency, µM (titrated, usually from 115 µM), for inactives: top-dose activity change, negative = inhibition, actives largely listed as inhibitors. 340,000 tested, under 10 active. AID 493005; active = well fitted inhibition curve with a large enough effect in the main read-out, with a control signal flat, not every such curve was filed as active; inconclusive = small, poorly fitted or top-dose-only effect, or effect the other way, or a change in a side signal; inactive = no such curve, though single readings can be large or run the other way; note: % of control where 0% means no effect
Target sequence (Q99816 whole entry, looked up): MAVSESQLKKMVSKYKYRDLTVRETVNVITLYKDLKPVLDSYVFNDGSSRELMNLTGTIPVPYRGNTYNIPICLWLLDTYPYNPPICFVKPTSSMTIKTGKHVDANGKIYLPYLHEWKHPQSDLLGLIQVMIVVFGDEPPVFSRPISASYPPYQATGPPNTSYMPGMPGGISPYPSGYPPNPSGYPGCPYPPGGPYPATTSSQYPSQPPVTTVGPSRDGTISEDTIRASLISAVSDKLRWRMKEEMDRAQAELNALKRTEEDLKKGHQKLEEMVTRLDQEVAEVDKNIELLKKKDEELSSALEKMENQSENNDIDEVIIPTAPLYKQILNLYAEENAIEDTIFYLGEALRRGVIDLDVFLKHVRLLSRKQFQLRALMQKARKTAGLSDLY
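Tsg101 binding domain (10 uM final) was mixed with compound and a FITC-labeled PTAP peptide (50 nM final) in HEPES pH 7.5 buffer with NaCl, Tween 20, EDTA and TCEP; fluorescence polarization was read after 20 min at r.t.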
Numbers without * were called inactive. Rows were chosen to be rich in hits. Some 2.1% of all compounds tested hit in one or more screens of this group. Unless noted, calls come from the whole dose curve; as a rule, active = well fitted curve in the direction sought with a large enough effect; inconclusive = small, poorly fitted or top-dose-only effect, or another doubt; inactive = no such curve, though single readings can be large; an effect the other way counts as inactive or inconclusive. Potency is the fitted concentration of half-maximal effect.

How did Cc1ccc(NC(=O)Cn2c(=O)n(CCC(=O)N3CCc4ccccc4C3)c(=O)c3ccccc32)c(C)c1 do in these assays?
TDP-43 yeast inh: -6.1%; Abeta rescue: inactive; FUS yeast rescue: inactive

What do the screens show for `COC(=O)[C@]12CCCCC=C1N(Cc1ccc(Cl)cc1Cl)C(=O)[C@H](CC(=O)N1CCOCC1)C2`?
TDP-43 yeast inh: 17.8µM*; Abeta rescue: inactive; aSyn rescue: 29.3%; FUS yeast rescue: inconclusive

Results for CC1(C(=O)NCc2ccc(Cl)cc2)CCN1C(=O)Cc1cccc2ccccc12 (configuration not stated) ?
TDP-43 yeast inh: 35.5µM*; Abeta rescue: inactive; aSyn rescue: inconclusive; FUS yeast rescue: inactive

Results for Cc1nn(CC(=O)OCCOc2ccc(Br)cc2)c(C)c1[N+](=O)[O-] ?
TDP-43 yeast inh: 12.6µM*; Abeta rescue: inactive; aSyn rescue: 6.0%; FUS yeast rescue: inactive; PTAP TSG101 blk: -4.5%

How did COc1ccc(C(=O)Nc2ccc(S(=O)(=O)Nc3nccnc3OC)cc2)cc1 do in these assays?
TDP-43 yeast inh: 0.316µM*; Abeta rescue: inactive; aSyn rescue: -12.4%; FUS yeast rescue: inactive; PTAP TSG101 blk: -6.0%

What do the screens show for `O=C(NCc1ccc(C(F)(F)F)cc1)c1cccc2c(-c3cccnc3)coc12`?
TDP-43 yeast inh: 12.6µM*; Abeta rescue: inactive; aSyn rescue: 12.4%; FUS yeast rescue: inactive

How did COc1ccc(C(=O)O/N=C2\C(=O)N(C)c3ccccc32)cc1 do in these assays?
TDP-43 yeast inh: 3.98µM*; aSyn rescue: 5.62µM*; FUS yeast rescue: inactive; PTAP TSG101 blk: -0.9%

What do the screens show for `Cc1cccnc1Nc1nc(-c2ccccn2)cs1`?
TDP-43 yeast inh: inconclusive; Abeta rescue: inactive; aSyn rescue: inconclusive; FUS yeast rescue: inactive; PTAP TSG101 blk: -1.2%

What do the screens show for `CCCNC(=O)C1CCC(Cn2c(=O)c3sccc3n(CC(=O)N3CCCC(C)C3)c2=O)CC1` (configuration not stated)?
TDP-43 yeast inh: 16.6%; Abeta rescue: inactive; FUS yeast rescue: inactive

What do the screens show for `CCC(C)NC(=O)c1ccc2c(c1)N(Cc1cccc(Cl)c1)C(=O)c1ccccc1S2=O` (configuration not stated)?
TDP-43 yeast inh: 2.3%; Abeta rescue: inactive; FUS yeast rescue: inconclusive

How did COc1ccc(-c2cc(-c3ccccc3)nc3ncnn23)cc1 do in these assays?
TDP-43 yeast inh: 14.1µM*; Abeta rescue: inactive; aSyn rescue: 9.2%; FUS yeast rescue: inactive; PTAP TSG101 blk: -0.1%

How did c1ccc(-c2nnc(CN3CCN(c4ccccc4)CC3)o2)cc1 do in these assays?
TDP-43 yeast inh: 24.1%; Abeta rescue: inactive; aSyn rescue: -0.7%; FUS yeast rescue: inactive; PTAP TSG101 blk: -5.5%

How did O=C(Cn1c(-c2cncs2)nc2ccccc21)N1CCOCC1 do in these assays?
FUS yeast rescue: inactive

How did O=C(/C=C/c1ccc(Cl)cc1)N1CCN(c2c(Cl)cccc2[N+](=O)[O-])CC1 do in these assays?
TDP-43 yeast inh: 11.2µM*; Abeta rescue: inactive; aSyn rescue: 20.4%; FUS yeast rescue: inactive; PTAP TSG101 blk: -1.8%

Results for COc1ccccc1C(=O)Nc1ccccc1C(=O)OCc1cc(=O)n2ccsc2n1 ?
TDP-43 yeast inh: -3.0%; Abeta rescue: inactive; FUS yeast rescue: inactive

What do the screens show for `Cc1cccc(OCCCSc2nc3ccccc3[nH]2)c1`?
TDP-43 yeast inh: 20µM*; Abeta rescue: inactive; aSyn rescue: -16.2%; FUS yeast rescue: inactive; PTAP TSG101 blk: -1.5%

What do the screens show for `COc1ccc(CSCCNC(=S)Nc2ccccc2)cc1Cl`?
TDP-43 yeast inh: 20µM*; Abeta rescue: inconclusive; aSyn rescue: 3.5%; FUS yeast rescue: inactive; PTAP TSG101 blk: -5.2%

Results for CC(C)COC(=O)NCCOC(=O)Nc1cccc(Cl)c1 ?
TDP-43 yeast inh: 25.1µM*; Abeta rescue: inactive; aSyn rescue: 4.5%; FUS yeast rescue: inactive; PTAP TSG101 blk: -3.3%

Results for Cc1nn(C)c2c1c(C(F)(F)F)cc(=O)n2CC(=O)N1CCCCC1C (configuration not stated) ?
TDP-43 yeast inh: 8.3%; Abeta rescue: inactive; FUS yeast rescue: inactive

What do the screens show for `O=[N+]([O-])c1ccc(Cn2cc(-c3cccc(C(F)(F)F)c3)nn2)cc1`?
TDP-43 yeast inh: 15.8µM*; Abeta rescue: inactive; aSyn rescue: 20.5%; FUS yeast rescue: inactive; PTAP TSG101 blk: -7.4%

Results for Cc1ccc(S(=O)(=O)NCC2CCC(C(=O)NCCc3ccc(Cl)cc3)CC2)cc1 (configuration not stated) ?
TDP-43 yeast inh: -5.9%; Abeta rescue: inactive; FUS yeast rescue: inactive

How did Cc1ccc(-c2csc(N/N=C/c3ccco3)n2)cc1 do in these assays?
TDP-43 yeast inh: 7.0%; Abeta rescue: inactive; aSyn rescue: -17.5%; FUS yeast rescue: inconclusive; PTAP TSG101 blk: -1.1%

What do the screens show for `O=c1c2ccccc2nnn1Cc1ccccn1`?
TDP-43 yeast inh: -11.0%; Abeta rescue: inactive; aSyn rescue: -4.2%; FUS yeast rescue: inactive; PTAP TSG101 blk: -8.4%

What do the screens show for `CC[C@H](C)[C@H]1O[C@]2(CC[C@@H]1C)C[C@@H]1C[C@@H](CC=C(C)[C@@H](O[C@H]3C[C@H](OC)[C@@H](O[C@H]4C[C@H](OC)[C@@H](O)[C@H](C)O4)[C@H](C)O3)[C@@H](C)C=CC=C3CO[C@@H]4[C@H](O)C(C)=C[C@@H](C(=O)O1)[C@]34O)O2`?
TDP-43 yeast inh: 9.8%; Abeta rescue: inactive; aSyn rescue: 24.9%; FUS yeast rescue: 7.08µM*; PTAP TSG101 blk: -4.1%

Results for CC(C)c1ccc(NC(=O)c2cc([N+](=O)[O-])ccc2N2CCOCC2)cc1 ?
TDP-43 yeast inh: 29.6%; Abeta rescue: inconclusive; aSyn rescue: -6.1%; FUS yeast rescue: inconclusive; PTAP TSG101 blk: -2.6%

How did O=C(COC(=O)c1nc(Cl)ccc1Cl)NCc1ccc(Cl)cc1 do in these assays?
TDP-43 yeast inh: 17.8µM*; Abeta rescue: inactive; aSyn rescue: 5.4%; FUS yeast rescue: inactive; PTAP TSG101 blk: 0.7%

What do the screens show for `O=C(c1ccc2nccnc2c1)N1CCN(c2cccc(C(F)(F)F)c2)CC1`?
TDP-43 yeast inh: 0.0%; Abeta rescue: inactive; aSyn rescue: 1.5%; FUS yeast rescue: inactive; PTAP TSG101 blk: 18.3%

Results for COc1ccc(CN2CSC(=S)N(Cc3ccc(OC)cc3)C2)cc1 ?
TDP-43 yeast inh: 31.6µM*; Abeta rescue: inactive; aSyn rescue: -5.0%; FUS yeast rescue: inactive; PTAP TSG101 blk: 0.8%

How did COc1ccc2cc3cc(C(=O)N4CCCCCC4)oc3nc2c1 do in these assays?
TDP-43 yeast inh: 18.0%; Abeta rescue: inactive; aSyn rescue: 2.7%; FUS yeast rescue: inactive; PTAP TSG101 blk: 0.6%
